Results published in ChEMBL document CHEMBL3988442, “University of Dundee, Small-Polar-MMV Screening Library” (2021).
For some assays here: Measured potencies and affinities stand elsewhere.

Experiments:
Set-up in all cases: scale not given: direction of the effect not stated beside the values
[1] = target: Protein translocase subunit SecA (Escherichia coli (strain K12)) (UniProt P10408); test: Assay to Identify E. coli SecA ATPase Inhibitors; type: functional; settings: 30 µM
[2] = target: T1, Ubiquitin-activating enzyme e1, putative (Leishmania donovani (strain BPK282A1)) (UniProt E9BSI1); test: Leishmania donovani Ubiquitin Activating Enzyme (LdE1); type: functional; settings: 30 µM
T1 sequence (whole entry): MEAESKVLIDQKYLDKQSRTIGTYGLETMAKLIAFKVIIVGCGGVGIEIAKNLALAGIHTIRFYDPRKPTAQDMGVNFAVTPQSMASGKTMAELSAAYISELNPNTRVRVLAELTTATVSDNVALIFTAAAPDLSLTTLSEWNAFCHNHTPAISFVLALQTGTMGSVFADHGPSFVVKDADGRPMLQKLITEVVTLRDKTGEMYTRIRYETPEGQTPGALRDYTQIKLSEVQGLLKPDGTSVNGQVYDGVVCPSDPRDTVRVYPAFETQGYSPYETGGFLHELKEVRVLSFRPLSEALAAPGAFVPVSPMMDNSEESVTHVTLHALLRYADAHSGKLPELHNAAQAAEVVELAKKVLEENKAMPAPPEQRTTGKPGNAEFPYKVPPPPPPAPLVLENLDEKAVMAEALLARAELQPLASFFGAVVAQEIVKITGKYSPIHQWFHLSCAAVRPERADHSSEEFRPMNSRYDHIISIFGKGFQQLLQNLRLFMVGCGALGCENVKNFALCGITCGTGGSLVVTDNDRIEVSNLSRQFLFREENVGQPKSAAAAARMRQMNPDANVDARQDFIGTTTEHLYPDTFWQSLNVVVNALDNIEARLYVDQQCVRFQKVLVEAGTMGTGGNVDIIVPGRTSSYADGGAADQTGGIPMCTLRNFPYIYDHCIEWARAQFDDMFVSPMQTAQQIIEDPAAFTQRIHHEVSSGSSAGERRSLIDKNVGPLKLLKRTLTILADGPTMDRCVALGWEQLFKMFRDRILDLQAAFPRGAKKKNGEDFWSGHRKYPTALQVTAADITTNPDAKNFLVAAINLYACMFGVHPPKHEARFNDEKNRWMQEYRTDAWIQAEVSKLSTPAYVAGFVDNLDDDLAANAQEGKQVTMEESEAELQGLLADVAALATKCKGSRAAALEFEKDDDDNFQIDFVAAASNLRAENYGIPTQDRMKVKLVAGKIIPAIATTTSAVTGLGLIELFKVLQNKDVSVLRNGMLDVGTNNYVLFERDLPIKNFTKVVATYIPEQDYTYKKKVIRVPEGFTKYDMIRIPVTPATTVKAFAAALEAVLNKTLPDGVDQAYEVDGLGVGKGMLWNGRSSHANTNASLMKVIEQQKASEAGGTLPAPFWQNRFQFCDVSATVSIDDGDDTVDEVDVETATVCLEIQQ

[3] = target: AMP-activated protein kinase, AMPK (Homo sapiens) (UniProt P54646+O43741+P54619+Q9UGJ0+Q9Y478+Q13131+Q9UGI9); test: AMP-dependent Kinase enzyme assay. An in vitro enzyme assay that detects ADP turnover that is directly proportional to AMPK activity. This uses naive AMPK that is activated during the assay with MK-8722; type: functional; settings: 30 µM
[4] = target: Sialic acid-binding Ig-like lectin 9 (Homo sapiens) (UniProt Q9Y336); test: Hs-Siglec9 ALPHAscreen SOP 20170721; settings: 10 µM
Sialic acid-binding Ig-like lectin 9 (Homo sapiens), sequence (Q9Y336 whole entry): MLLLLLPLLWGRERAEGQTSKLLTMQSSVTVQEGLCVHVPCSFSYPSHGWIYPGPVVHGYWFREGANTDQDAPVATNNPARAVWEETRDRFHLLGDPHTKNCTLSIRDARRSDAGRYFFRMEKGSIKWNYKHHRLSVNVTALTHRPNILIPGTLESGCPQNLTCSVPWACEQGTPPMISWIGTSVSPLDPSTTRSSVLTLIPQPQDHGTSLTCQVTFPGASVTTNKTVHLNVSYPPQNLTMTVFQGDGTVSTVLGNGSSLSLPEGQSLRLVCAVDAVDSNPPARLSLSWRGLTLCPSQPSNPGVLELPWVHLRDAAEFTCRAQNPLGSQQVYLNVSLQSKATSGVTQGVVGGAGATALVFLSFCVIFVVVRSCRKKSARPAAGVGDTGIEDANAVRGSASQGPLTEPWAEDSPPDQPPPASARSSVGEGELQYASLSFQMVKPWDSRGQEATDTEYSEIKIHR

[5] = tested on: Trypanosoma cruzi; test: Trypanosoma cruzi phosphomannomutase and mannose-1-phosphate guanylyltransferase assay; type: functional; settings: 10 µM
[6] = target: T2, Arginase-2, mitochondrial (Homo sapiens) (UniProt P78540); test: in vitro enzyme assay to detect the production of urea directly proportional to the activity of Arginase II; type: functional; settings: 33.3 µM; note: in the data most compounds retested in dose-response had high values
T2 sequence (whole entry): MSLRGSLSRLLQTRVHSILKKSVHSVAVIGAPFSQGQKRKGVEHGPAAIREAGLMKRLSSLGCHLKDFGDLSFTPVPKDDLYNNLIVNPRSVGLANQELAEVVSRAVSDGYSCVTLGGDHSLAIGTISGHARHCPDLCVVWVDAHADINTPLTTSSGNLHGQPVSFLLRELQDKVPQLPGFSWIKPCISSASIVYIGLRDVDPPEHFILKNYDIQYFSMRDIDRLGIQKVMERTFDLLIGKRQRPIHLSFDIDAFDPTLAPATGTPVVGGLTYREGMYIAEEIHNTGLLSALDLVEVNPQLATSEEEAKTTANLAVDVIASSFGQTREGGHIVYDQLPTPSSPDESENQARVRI

[7] = target: T3, Proteasome subunit beta (Trypanosoma cruzi) (UniProt O96673); test: Trypanosoma cruzi proteasome chymotrypsin-like activity (TcProtChymo) assay.; note: in the data most compounds retested in dose-response had high values; type: functional; settings: 9.37 µM
T3 sequence (whole entry): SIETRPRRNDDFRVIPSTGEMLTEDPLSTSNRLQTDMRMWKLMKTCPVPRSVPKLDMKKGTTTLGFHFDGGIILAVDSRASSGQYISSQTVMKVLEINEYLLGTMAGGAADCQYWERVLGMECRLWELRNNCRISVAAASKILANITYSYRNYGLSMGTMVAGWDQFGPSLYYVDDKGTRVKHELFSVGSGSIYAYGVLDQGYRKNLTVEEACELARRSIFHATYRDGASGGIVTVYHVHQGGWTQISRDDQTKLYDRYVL

[8] = species on record: Homo sapiens; test: To identify inhibition of the IFN signalling (Jak-Stat) pathway via expression of an eGFP reporter gene under the control of an IFN-stimulated response element (ISRE) containing MxA promoter.; type: functional; settings: 30 µM
[9] = target: T4, Tyrosyl-tRNA synthetase, putative (Trypanosoma cruzi (strain CL Brener)) (UniProt Q4DSP6); test: Trypanosoma cruzi tyrosyl tRNA synthetase (TcYRS) _High Tyrosine SOP; type: functional; settings: 30 µM; note: in the data most compounds retested in dose-response had high values
T4 sequence (whole entry): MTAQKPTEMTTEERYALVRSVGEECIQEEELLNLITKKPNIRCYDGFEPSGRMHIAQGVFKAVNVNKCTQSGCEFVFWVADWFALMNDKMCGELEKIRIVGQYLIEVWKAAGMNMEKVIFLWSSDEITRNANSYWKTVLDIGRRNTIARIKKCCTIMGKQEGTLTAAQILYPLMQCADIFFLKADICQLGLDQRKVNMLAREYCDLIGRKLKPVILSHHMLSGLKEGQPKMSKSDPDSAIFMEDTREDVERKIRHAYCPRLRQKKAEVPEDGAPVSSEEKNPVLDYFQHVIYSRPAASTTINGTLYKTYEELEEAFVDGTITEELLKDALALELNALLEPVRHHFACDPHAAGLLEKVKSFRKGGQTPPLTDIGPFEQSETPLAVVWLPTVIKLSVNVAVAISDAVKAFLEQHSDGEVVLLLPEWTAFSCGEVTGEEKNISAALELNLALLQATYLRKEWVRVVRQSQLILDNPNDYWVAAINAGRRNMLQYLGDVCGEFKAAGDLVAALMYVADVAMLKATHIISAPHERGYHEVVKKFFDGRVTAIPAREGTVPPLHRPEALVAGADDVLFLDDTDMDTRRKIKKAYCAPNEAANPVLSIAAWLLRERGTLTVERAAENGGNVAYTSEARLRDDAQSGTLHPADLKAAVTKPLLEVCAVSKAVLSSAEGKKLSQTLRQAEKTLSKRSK

[10] = target: T4, Tyrosyl-tRNA synthetase, putative (Trypanosoma cruzi (strain CL Brener)); test: Trypanosoma cruzi tyrosyl tRNA synthetase (TcYRS) SOP; type: functional; settings: 30 µM
[11] = target: Chromo domain-containing protein 1 (Saccharomyces cerevisiae (strain ATCC 204508 / S288c) (Baker's yeast)) (UniProt P32657); test: ScCHD-1 Enzyme Inhibition Assay; type: functional; settings: 30 µM; note: in the data most compounds retested in dose-response had high values
Chromo domain-containing protein 1 (Saccharomyces cerevisiae (strain ATCC 204508 / S288c) (Baker's yeast)), sequence (P32657 whole entry, the tested form may be a part): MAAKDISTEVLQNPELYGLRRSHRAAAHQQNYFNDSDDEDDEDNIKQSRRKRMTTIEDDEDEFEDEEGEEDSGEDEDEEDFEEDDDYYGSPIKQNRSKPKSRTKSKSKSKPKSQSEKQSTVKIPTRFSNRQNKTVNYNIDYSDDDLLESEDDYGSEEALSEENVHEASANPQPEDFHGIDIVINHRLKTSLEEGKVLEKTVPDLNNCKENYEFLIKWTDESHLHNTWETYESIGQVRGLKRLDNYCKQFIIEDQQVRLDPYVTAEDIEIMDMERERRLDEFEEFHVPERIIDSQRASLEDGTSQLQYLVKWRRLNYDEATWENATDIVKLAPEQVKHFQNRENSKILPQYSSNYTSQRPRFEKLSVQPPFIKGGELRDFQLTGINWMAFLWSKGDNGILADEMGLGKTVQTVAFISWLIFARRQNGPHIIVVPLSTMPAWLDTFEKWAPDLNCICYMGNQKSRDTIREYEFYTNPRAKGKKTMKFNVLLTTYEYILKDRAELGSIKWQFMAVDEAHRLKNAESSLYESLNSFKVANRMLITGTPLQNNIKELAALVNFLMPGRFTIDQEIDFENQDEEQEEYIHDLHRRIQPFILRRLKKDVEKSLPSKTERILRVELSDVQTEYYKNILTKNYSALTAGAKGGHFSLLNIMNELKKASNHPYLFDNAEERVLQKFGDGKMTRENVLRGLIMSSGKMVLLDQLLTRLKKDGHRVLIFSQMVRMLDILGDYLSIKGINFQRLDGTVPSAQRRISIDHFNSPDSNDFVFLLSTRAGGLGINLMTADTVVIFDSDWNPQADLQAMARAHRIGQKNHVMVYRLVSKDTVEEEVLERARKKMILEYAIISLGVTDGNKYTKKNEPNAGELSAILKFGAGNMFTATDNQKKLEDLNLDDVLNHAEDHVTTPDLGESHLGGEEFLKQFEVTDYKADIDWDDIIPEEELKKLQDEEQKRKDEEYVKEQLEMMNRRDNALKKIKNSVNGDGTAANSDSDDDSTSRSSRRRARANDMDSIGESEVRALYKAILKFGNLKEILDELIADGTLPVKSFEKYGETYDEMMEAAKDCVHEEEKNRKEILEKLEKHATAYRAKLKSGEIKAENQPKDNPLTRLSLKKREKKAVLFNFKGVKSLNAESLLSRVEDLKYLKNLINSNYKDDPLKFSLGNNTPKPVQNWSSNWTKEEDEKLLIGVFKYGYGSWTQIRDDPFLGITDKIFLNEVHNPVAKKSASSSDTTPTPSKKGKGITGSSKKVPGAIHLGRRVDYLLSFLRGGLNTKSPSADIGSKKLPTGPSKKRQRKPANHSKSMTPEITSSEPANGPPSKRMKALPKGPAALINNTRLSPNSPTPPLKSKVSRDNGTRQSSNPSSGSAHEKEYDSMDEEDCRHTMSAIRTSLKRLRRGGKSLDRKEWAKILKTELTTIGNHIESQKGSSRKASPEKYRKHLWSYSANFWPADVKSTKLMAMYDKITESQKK

Protein translocase subunit SecA (Escherichia coli (strain K12)), sequence (P10408 whole entry): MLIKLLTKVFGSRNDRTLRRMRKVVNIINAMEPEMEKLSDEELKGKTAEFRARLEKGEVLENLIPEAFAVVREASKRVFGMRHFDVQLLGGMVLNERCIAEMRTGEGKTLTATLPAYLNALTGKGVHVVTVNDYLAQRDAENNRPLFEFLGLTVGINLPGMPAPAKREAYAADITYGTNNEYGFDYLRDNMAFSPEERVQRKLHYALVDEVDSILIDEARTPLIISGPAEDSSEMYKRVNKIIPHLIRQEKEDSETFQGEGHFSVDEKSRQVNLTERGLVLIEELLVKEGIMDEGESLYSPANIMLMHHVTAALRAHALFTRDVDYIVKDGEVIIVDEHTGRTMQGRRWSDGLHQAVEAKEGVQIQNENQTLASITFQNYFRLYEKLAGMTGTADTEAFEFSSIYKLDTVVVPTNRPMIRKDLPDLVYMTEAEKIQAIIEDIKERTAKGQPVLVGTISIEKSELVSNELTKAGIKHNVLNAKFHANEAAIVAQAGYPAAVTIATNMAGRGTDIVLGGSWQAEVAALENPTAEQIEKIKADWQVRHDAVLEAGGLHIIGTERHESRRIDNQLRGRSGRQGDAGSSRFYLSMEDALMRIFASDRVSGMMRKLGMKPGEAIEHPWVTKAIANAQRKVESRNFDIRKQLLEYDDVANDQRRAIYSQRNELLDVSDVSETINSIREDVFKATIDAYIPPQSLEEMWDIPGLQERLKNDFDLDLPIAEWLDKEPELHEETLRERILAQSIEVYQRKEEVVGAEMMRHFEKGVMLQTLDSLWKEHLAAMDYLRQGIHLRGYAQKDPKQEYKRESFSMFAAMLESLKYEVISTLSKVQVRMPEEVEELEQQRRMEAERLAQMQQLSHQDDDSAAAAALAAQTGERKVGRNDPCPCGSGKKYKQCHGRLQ

| Compound | Percent Effect [1] | Percent Effect [2] | Percent Effect [3] | Percent Effect [4] | Percent Effect [5] | Percent Effect [6] | Percent Effect [7] | Percent Effect [8] | Percent Effect [9] | Percent Effect [10] | Percent Effect [11] |
| --- | --- | --- | --- | --- | --- | --- | --- | --- | --- | --- | --- |
| Cc1cc(C)n(CC2CCCN2CCCS(=O)(=O)N(C)C)n1 (configuration not stated) | -1.98% | 16.2% | -6.22% | 14% | 5.99% | 11.9% | 13.6% | 8.21% | 4.76% | 19.5% | -4.54% |
| COCCNC(=O)[C@H]1CN(c2nnc(C)s2)C[C@H]2OCC[C@@H]12 | -2.67% | 0% | 13.1% | 0.154% | -0.394% | -0.233% | 3.79% | 6.49% | 1.06% | 1.28% | 2.36% |
| COc1ccc(CN2CC[C@H]3[C@H]2CCN3C(=O)c2cnn(C)c2)cc1 | -0.777% | 13.5% | 4.48% | -12.3% | -3.23% | 2.87% | 12.2% | 9.65% | 1.08% | 7.69% | -5.75% |
| CCc1nc(C2CCCN(C(=O)c3cn(C)nc3C)C2)no1 (configuration not stated) | -2.94% | 5.41% | -8.22% | 13.8% | 7.89% | 0.185% | 5.57% | 9% | 3.96% | 13.4% | 65.5% |
| CCCS(=O)(=O)N1CCN(c2cc(-n3nc(C)cc3C)nc(C)n2)CC1 | -2.23% | 0% | -0.103% | 1.6% | 7.57% | 2.76% | 10.7% | -11% | 2.15% | -3.7% | -4.3% |
| CN(Cc1cccs1)C(=O)CN1CCCC1Cn1cncn1 (configuration not stated) | -1.48% | 10.4% | -63.7% | 2.24% | -1.08% | -5.52% | 20.3% | -3.55% | 7.53% | 13.6% | -2.25% |
| COCCN1CCN(C(=O)C2CC=CC2)Cc2cccnc21 | -4.04% | 8% | 10.1% | 4.75% | 7.14% | -55.4% | 10.4% | -18.4% | 3.12% | 17.5% | -7.24% |
| CCN(C(=O)COC)C(c1cccnc1)c1cc(C)cc(C)c1 (configuration not stated) | 0.0465% | 2.74% | 4.88% | 27.6% | -11.3% | 1.6% | 12.9% | 22.9% | -2.08% | -8.64% | -2.33% |
| c1cc2nccc(CC3CCCN(Cc4ncc[nH]4)CC3)c2cn1 (configuration not stated) | -2.14% | 9.46% | 4.64% | 12.8% | 5.34% | -2.09% | 9.98% | 12.3% | 11.8% | 24.7% | -17.2% |
| CCc1nc(CN2CCN(C(=O)c3cnccn3)CC2)cs1 | -2.42% | 5.41% | -4.67% | 12.2% | 4.92% | -5.73% | 15.3% | 11.6% | 1.98% | 11% | -2.71% |
| O=C(c1ccc(NC2CC2)nc1)N1CCCC(n2cccn2)C1 (configuration not stated) | -6.81% | 5.26% | -1.25% | 1.67% | -4.51% | 2.3% | 3.51% | 18.5% | 0.49% | 7.32% | -0.025% |
| CSC(C)C(=O)N1CCCN(Cc2cnn(C(C)C)c2)CC1 (configuration not stated) | 1.59% | 21.6% | -6.76% | -4.41% | -10.3% | 2% | 19.1% | 7.04% | 8.37% | 11.1% | -4.54% |
| C1CCCN(c2nc(C3CC3)ns2)CC1 | -7.97% | -5.48% | -19.9% | 6.34% | -4.31% | -2.27% | 12.2% | 30.1% | -4.3% | -10% | -3.08% |
| CCn1nc(C)c2ccn(CC(=O)NC3CCCC3)c(=O)c21 | -4.42% | 7.79% | 58% | 0.145% | -4.63% | 0.645% | 5.57% | 20.1% | -1.06% | -6.41% | -2.48% |
| CCOC(=O)[C@]12CCCN(Cc3nccs3)C[C@H]1CN(C(C)=O)C2 | -1.26% | 5.2% | -1.96% | -4.79% | -9.17% | -0.645% | 15.7% | 7.39% | 0% | 6.41% | -6.7% |
| Cn1ccnc1CN1CCN(CCOc2ccccc2C#N)CC1 | -0.0443% | 21.1% | 4.11% | -9.14% | -3.83% | 5.4% | 5.67% | 18.9% | 7.39% | 13.6% | -1.99% |
| COc1ccc(COCC(O)CNC(=O)c2cc(C)cc(C)c2)cc1 (configuration not stated) | -3.84% | 13.9% | 0.387% | -0.514% | 0.718% | -4.09% | 9.95% | 9.63% | 4.17% | 17.7% | -15.9% |
| Cc1ccc2c(n1)N(CCn1cccn1)CCN(C(=O)NC1CC1)C2 | -4.03% | 10.8% | -7.12% | 26.1% | 6.55% | -1.24% | 18.1% | -2.83% | 5.38% | 16.1% | -4.31% |
| COc1ccccc1N1CCC(CNCc2cccc(OC)c2OC)C1 (configuration not stated) | -3.66% | 10.8% | -14.2% | 3.03% | 6.51% | -13.6% | 7.75% | 18.9% | 13.3% | 23.5% | -8.44% |
| O=C(CCc1cccnc1)N1CCCC(n2cncn2)C1 (configuration not stated) | -2.09% | 0% | 4.67% | 4.06% | 2.74% | 0.76% | -1.23% | -1.71% | 2.46% | -1.27% | -1.28% |
| Fc1cccc(-c2nc(CN3CCCCC3Cn3cncn3)co2)c1 (configuration not stated) | -2.29% | 7.59% | 1.61% | 1.08% | 7.65% | 1.52% | 1.72% | -27.5% | 3.45% | 13.9% | -6.86% |
| CS(=O)(=O)N1CCN(CC(O)COc2ccc(F)cc2)CC1 (configuration not stated) | -0.431% | 10.4% | 2.55% | -2.66% | -4.02% | 0.632% | 11.4% | 26.8% | 2.86% | 21.2% | -16.1% |
